Test results reported in PubChem BioAssay (EPA / NIEHS).
Results filed as inconclusive are left out. Calls of active or inactive are those of the source. How the source made its calls, unless noted: active means hit-call score of the fitted dose curve at least 0.9, where 1 is the maximum; inactive means score below 0.9.

Columns and labels:
[1] = CCTE_Harrill_HTTr_Viability_DMEM_24hr: (Pilot) CCTE's 24-hour Cell Viability Assessment for the High-Throughput Transcriptomics (HTTr) Platform, in MCF-7 cells cultured in DMEM + 10% fetal bovine serum, Harrill Lab (AID 2283975)
Summary of the method: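 MCF-7 cells in DMEM with 10% FBS exposed for 24 hours to an eight-point dilution series. Membrane integrity by propidium iodide exclusion with high content imaging; bidirectional fit against DMSO.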

[2] = CCTE_Harrill_HTTr_Viability_PRF_DMEM_6hr: (Pilot) CCTE's 6-hour Cell Viability Assessment for the High-Throughput Transcriptomics (HTTr) Platform, in MCF-7 cells cultured phenol red-free DMEM + 10% charcoal-stripped fetal bovine serum, Harrill Lab (AID 2283976)
From the text: (§1) This is a cell-based assay that evaluates cell viability using high content imaging to evaluate membrane integrity using propidium iodide dye exclusion in a 384 well format.One of seven assay components measured from the CCTE_Harrill_HTTr_Viability assay. This was part of a pilot experiment. This is a cell-based assay that evaluates cell viability in MCF-7 cells cultured in phenol red-free DMEM + 10% charcoal-stripped fetal bovine serum. High content imaging is used to evaluate membrane integrity using propidium iodide dye exclusion. Measurements are taken at 6 hours after chemical dosing in 384-well format.The assay component endpoint CCTE_Harrill_HTTr_Viability_PRF_DMEM_6hr was analyzed with bidirectional fitting relation to DMSO as the negative control and baseline of activity. Using a type of viability reporter to understand changes in cytotoxicity, gain-of-signal activity can be used to evaluate membrane integrity using propidium iodide dye exclusion. To generalize the intended target to other relatable targets, this assay endpoint is annotated to cell cycle, where the subfamily is cytotoxicity.
(§2) Chemicals were tested in MCF7 cells in an eight point dilution series with a six hour exposure duration.

[3] = CCTE_Harrill_HTTr_Viability_PRF_DMEM_12hr: (Pilot) CCTE's 12-hour Cell Viability Assessment for the High-Throughput Transcriptomics (HTTr) Platform, in MCF-7 cells cultured in phenol red-free DMEM + 10% charcoal-stripped fetal bovine serum, Harrill Lab (AID 2283977)
From the text: as §1, with “12” for “6”, “CCTE_Harrill_HTTr_Viability_PRF_DMEM_12hr” for “CCTE_Harrill_HTTr_Viability_PRF_DMEM_6hr”
Chemicals were tested in MCF7 cells in an eight point dilution series with a twelve hour exposure duration.

[4] = CCTE_Harrill_HTTr_Viability_PRF_DMEM_24hr: (Pilot) CCTE's 24-hour Cell Viability Assessment for the High-Throughput Transcriptomics (HTTr) Platform, in MCF-7 cells cultured in phenol red-free DMEM + 10% charcoal-stripped fetal bovine serum, Harrill Lab (AID 2283980)
From the text: as §1, with “24” for “6”, “CCTE_Harrill_HTTr_Viability_PRF_DMEM_24hr” for “CCTE_Harrill_HTTr_Viability_PRF_DMEM_6hr”
Chemicals were tested in MCF7 cells in an eight point dilution series with a twenty-four hour exposure duration.

[5] = CCTE_Harrill_HTTr_Apoptosis_DMEM_6hr: (Pilot) CCTE's 6-hour Apoptosis Assessment for the High-Throughput Transcriptomics (HTTr) Platform, in MCF-7 cells cultured in DMEM + 10% fetal bovine serum, Harrill Lab (AID 2283981)
Summary of the method: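 Caspase-3/7 activation read by high content imaging with CellEvent Caspase 3/7 Green in MCF-7 cells (DMEM + 10% FBS), 6 h after dosing; eight-point dilution series. Bidirectional fitting relative to DMSO baseline.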

[6] = CCTE_Harrill_HTTr_Apoptosis_DMEM_12hr: (Pilot) CCTE's 12-hour Apoptosis Assessment for the High-Throughput Transcriptomics (HTTr) Platform, in MCF-7 cells cultured in DMEM + 10% fetal bovine serum, Harrill Lab (AID 2283982)
Summary of the method: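 MCF-7 cells in DMEM + 10% FBS, exposed 12 h to an eight-point dilution series; caspase-3/7 activation imaged with CellEvent Green. Bidirectional fit versus DMSO.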

[7] = CCTE_Harrill_HTTr_Apoptosis_DMEM_24hr: (Pilot) CCTE's 24-hour Apoptosis Assessment for the High-Throughput Transcriptomics (HTTr) Platform, in MCF-7 cells cultured in DMEM + 10% fetal bovine serum, Harrill Lab (AID 2283983)
Summary of the method: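 MCF-7 cells in DMEM + 10% FBS, eight-point dilution series, 24 h exposure. Caspase-3/7 activation imaged by high-content imaging with CellEvent Caspase 3/7 Green. Bidirectional curve fitting against DMSO baseline.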

[8] = CCTE_Harrill_HTTr_Apoptosis_PRF_DMEM_6hr: (Pilot) CCTE's 6-hour Apoptosis Assessment for the High-Throughput Transcriptomics (HTTr) Platform, in MCF-7 cells cultured phenol red-free DMEM + 10% charcoal-stripped fetal bovine serum, Harrill Lab (AID 2283984)
From the text: This is a cell-based assay that evaluates apoptosis using high content imaging to evaluate activation of caspase-3/7 using the CellEvent Caspase 3/7 Green detection reagent in 384-well format.One of seven assay components measured from the CCTE_Harrill_HTTr_Apoptosis assay. This was part of a pilot experiment. This is a cell-based assay that evaluates apoptosis in MCF-7 cells cultured in phenol red-free DMEM + 10% charcoal-stripped fetal bovine serum. High content imaging is used to evaluate activation of caspase-3/7 using the CellEvent Caspase 3/7 Green detection reagent. Measurements are taken at 6 hours after chemical dosing in 384-well format.The assay component endpoint CCTE_Harrill_HTTr_Apoptosis_PRF_DMEM_6hr was analyzed with bidirectional fitting relation to DMSO as the negative control and baseline of activity. Using a type of viability reporter, gain-of-signal activity can be used to evaluate activation of caspase-3/7 using the CellEvent Caspase 3/7 Green detection reagent to understand changes in apoptosis. To generalize the intended target to other relatable targets, this assay endpoint is annotated to cell cycle, where the subfamily is apoptosis.
as §2

[9] = CCTE_Harrill_HTTr_Apoptosis_PRF_DMEM_24hr: (Pilot) CCTE's 24-hour Apoptosis Assessment for the High-Throughput Transcriptomics (HTTr) Platform, in MCF-7 cells cultured in phenol red-free DMEM + 10% charcoal-stripped fetal bovine serum, Harrill Lab (AID 2283986)
Summary of the method: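 MCF-7 cells in phenol red-free DMEM with 10% charcoal-stripped FBS, exposed 24 h across an eight-point dilution series. Caspase-3/7 activation imaged with CellEvent Green by high content imaging; bidirectional fitting against DMSO.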

[10] = TOX21_TR_RXR_BLA_Antagonist_Followup_viability: Viability Assessment in the Tox21 Thyroid Hormone Receptor beta Retinoid X Receptor alpha (RXRa) Antagonism Beta-lactamase (BLA) Follow-Up Assay (AID 2283979; active means hit-call score of the fitted dose curve at least 0.9, where 1 is the maximum)
Summary of the method: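 RXRa-UAS-bla HEK293T cells seeded 2,500/well in phenol red-free DMEM with 2% charcoal-stripped FBS, attached 5 h, then exposed to compounds at 11 concentrations in triplicate for 16 h at 37C/5% CO2. Viability read by CellTiter-Glo ATP luminescence; bidirectional fit versus DMSO.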

Measured: outcome

CC[C@H](C)C(=O)O[C@H]1C[C@@H](C)C=C2C=C[C@H](C)[C@H](CC[C@@H]3C[C@@H](O)CC(=O)O3)[C@H]21
not listed: [10]
inactive: all other assays above

CCC(C)(C)C(=O)O[C@H]1C[C@@H](C)C=C2C=C[C@H](C)[C@H](CC[C@@H]3C[C@@H](O)CC(=O)O3)[C@H]21
not listed: [10]
inactive: all other assays above

CC(C)c1cccc(C(C)C)c1N1C(=O)c2ccc(O)cc2C1=O
inactive: [10]
